Data as given in paper PMC4552634, “A New Set of Chemical Starting Points with Plasmodium falciparum Transmission-Blocking Potential for Antimalarial Drug Discovery” (PLoS ONE, 2015).
Like-named read-outs stand apart in the source and are kept apart here. The campaign covered roughly 13,000 compounds. About 3,200 (25%) showed an effect of 50% or more. The list shows a part of the results.

Tested on: P. falciparum stage V gametocytes
Parameters: BacTiter-Glo ATP luminescence viability of purified stage V gametocytes in 384-well plates, per cent inhibition versus DMSO
Details: 48 h, 5 µM, inhibitor

CC(=O)Nc1ccc(OCCN(Cc2ccccc2C(F)(F)F)c2ccc(C#N)c(C(F)(F)F)c2)cc1 [TCMDC-132802]
% Inhibition: 0.1764%

O=C(Cc1cnc[nH]1)Nc1cccc(-c2ccc(-c3nc4ccc(F)cc4[nH]3)cc2)c1 [TCMDC-136946]
% Inhibition: 4.671%

COc1ccc2c(OC)c(CNCCCCCCNCc3ccc4cc(OC)ccc4c3OC)ccc2c1 [TCMDC-137953]
% Inhibition: 105.9%

CCOC(=O)c1ccc(NC(=O)Nc2cccc(-c3ccc(-c4nc5ccc(C(F)(F)F)cc5[nH]4)cc3)c2)cc1 [TCMDC-133261]
% Inhibition: -31.99%

CC(CCc1ccccc1)NCC(O)c1ccc2c3c(cccc13)S(=O)(=O)N2C (stereo not shown) [TCMDC-131253]
% Inhibition: 8.689%

COc1ccc(C(=O)N2CCC(C(=O)NC(C)c3ccc(-n4ccnc4)cc3)CC2)c2ccccc12 (stereo not shown) [TCMDC-124603]
% Inhibition: -15.82%

COc1ccc(C(=O)C2CC2CN(C)CC(O)c2cc(C)c(OC)cc2C)cc1 (stereo not drawn) [TCMDC-136800]
% Inhibition: 56.77%

CN(C)c1ccc(C(c2ccc(N(C)C)cc2)c2cc([N+](=O)[O-])ccc2Cl)cc1 [TCMDC-124088]
% Inhibition: -4.747%

COc1ccccc1Cc1c(C)nc2nc(N)nc(N)c2c1C [TCMDC-137247]
% Inhibition: 65.53%

COc1nc2c(CCN3CCC(NCc4ccc5c(n4)NC(=O)CO5)CC3)c(Cl)cnc2cc1F [TCMDC-135766]
% Inhibition: -7.442%

CCCCCC(C)C(C)c1cc(O)c2c(c1)OC(C)(C)CC2c1cc[n+]([O-])cc1 (stereo not shown) [TCMDC-131347]
% Inhibition: 15.63%

Cc1ccnc2nc(C(=O)Nc3cc(Cl)ccc3N3CCOCC3)nn12 [TCMDC-124435]
% Inhibition: 7.323%

Cc1cc(C=C2SC(=Nc3ccccc3)N(C3CCCC3)C2=O)c(C)n1-c1ccc(Cl)cc1 [TCMDC-125698]
% Inhibition: -5.321%

NC(=O)c1cnc2ccc(-c3cncs3)cc2c1Nc1ccc(F)c(Cl)c1 [TCMDC-138566]
% Inhibition: 50.74%

COc1cc(N)cc2sc(N)nc12 [TCMDC-124235]
% Inhibition: -47.26%

CCc1cc(I)c2c(c1)C(NCCCNc1cc(=O)c3ccccc3[nH]1)CCN2 (stereo not drawn) [TCMDC-140023]
% Inhibition: -10.14%

Cc1c(C(=O)N2CCc3cc4nccc(N5CCN6CCC[C@H]6C5)c4cc32)cnn1-c1ccc(C#N)cc1 [TCMDC-141315]
% Inhibition: 14.04%

Cn1c2c(c3ccccc31)CN(CCC1(c3ccc(Cl)c(Cl)c3)CN(C(=O)c3ccccc3)CCO1)CC2 (stereo not shown) [TCMDC-135562]
% Inhibition: -29.91%

CCCCCN=C(N)c1ccc(OCCCCCOc2ccc(C(N)=NCCCCC)cc2)cc1 [TCMDC-137620]
% Inhibition: 63.24%

C#CCOc1ccc(CC(C)NCC(O)c2cccc(C(F)(F)F)c2)cc1 (stereo not drawn) [TCMDC-131480]
% Inhibition: 12.31%

Cc1ccc(CN2CCCN(Cc3cccc(NC(=O)c4cc5ccccc5s4)c3)CC2)cc1C [TCMDC-141879]
% Inhibition: 80.31%

CCCN(CC1CC1)c1ncc(-c2cccc(CNCc3ccccc3O)c2)cn1 [TCMDC-133138]
% Inhibition: 6.014%

COc1cc2nc(N(C)Cc3cc4c(Cl)cccc4s3)nc(N)c2cc1OC.Cl [TCMDC-131890]
% Inhibition: 62.52%

CCOc1c(CNCCCNc2nc3ccccc3[nH]2)cc(I)cc1OC [TCMDC-140105]
% Inhibition: 34.54%

C=CCC1OC(=O)c2cc(OC)cc(OC)c21 (stereo not drawn) [TCMDC-138677]
% Inhibition: 106%

CC1=C(C(=O)Nc2ccc(Cl)cc2)C(c2ccncc2)n2nc(C(F)(F)F)nc2N1 (stereo not shown) [TCMDC-124419]
% Inhibition: -9.933%

COc1ccc(NC(=O)CCNc2cc(C)nc(NCc3ccccc3C)n2)cc1 [TCMDC-134899]
% Inhibition: 34.68%

COc1cccc2c(NCc3ccccc3)nc(NCCCN3CCCCC3C)nc12 (stereo not shown) [TCMDC-137782]
% Inhibition: 79.04%

COc1ccc(Cc2c(C)nc3nc(N)nc(N)c3c2C)cc1 [TCMDC-137660]
% Inhibition: 3.866%

CCCNCc1ccc(-c2ccc(CN(CCOC)C(=O)CCC(=O)c3ccc(OC)c(F)c3)cc2)nc1 [TCMDC-141537]
% Inhibition: 97.99%

O=C1Nc2cccc3c2C1(CCCCN1CCC(c2cc4ccncc4[nH]2)CC1)CCC3 (stereo not shown) [TCMDC-141151]
% Inhibition (% Inhibition): 27.49%

O=C(N[C@H]1CCN(Cc2ccc(OCCCN3CCCCC3)cc2)C1)c1ccc(Cl)c(Cl)c1 [TCMDC-141772]
% Inhibition: 60%

CCN(CC)CCN(Cc1ccc(-c2ccc(C(F)(F)F)cc2)cc1)C(=O)Cn1c(/C=C/c2ccco2)nc(=O)c2ccccc21 [TCMDC-140939]
% Inhibition: 82.58%

Fc1ccc(-c2csc3ncnc(Cl)c23)cc1 [TCMDC-125317]
% Inhibition: 5.052%

O=C(/C=C/c1ccc(Cl)cc1Cl)N1CCC(CCN2CCC(c3c[nH]c4ccccc34)CC2)CC1 [TCMDC-139711]
% Inhibition: 81.98%

Cc1ccccc1CN1CCCN(Cc2ccc(C(=O)Nc3ccc(C(C)(C)C)cc3)cc2)CC1 [TCMDC-136429]
% Inhibition: -4.144%

Cc1nc(NCCc2cnc[nH]2)cc(NCc2ccccc2)n1 [TCMDC-135164]
% Inhibition: -1.635%

CCOc1c(Br)cc(C)cc1CNCCCNc1nc2ccccc2[nH]1 [TCMDC-140090]
% Inhibition: 7.25%

CCc1ccc(CN2CCC(NC(=O)c3ccc(-c4ccc(N(C)C)cc4)s3)CC2)cc1 [TCMDC-134344]
% Inhibition: -78.7%

CCCCCN(C(=O)Nc1cc(C(F)(F)F)cc(C(F)(F)F)c1)C(C)c1nc2ccccc2c(=O)n1CC (stereo not shown) [TCMDC-124043]
% Inhibition: -29.97%

COc1ccc2ncc(Cl)c(CCN3CC[C@@H](CNCc4cc5c(cn4)OCS5)C3)c2n1 [TCMDC-135904]
% Inhibition: -4.396%

CO/C(=C\C=C\c1cc2cc(Cl)c(Cl)cc2[nH]1)C(=O)NCCCN1CCN(c2cccc(CCCO)c2)CC1 [TCMDC-139412]
% Inhibition: 14.82%

Nc1ncc(-c2ccc(Cl)c(Cl)c2)c(N)n1 [TCMDC-138994]
% Inhibition: 6.577%

Cc1ccccc1N1CCN(c2ccc(C(=O)Nc3ccccc3)cc2)CC1 [TCMDC-134565]
% Inhibition: 28.84%

CCn1c(Cc2ccccc2)nnc1Sc1ccc([N+](=O)[O-])c(C#N)c1 [TCMDC-135236]
% Inhibition: 79.04%

C=C[C@H]1CN2CC[C@H]1C[C@H]2[C@H](O)c1ccnc2ccc(OC)cc12 [TCMDC-123939]
% Inhibition (% Inhibition): 23.69%

O=C1Nc2cccc3c2C1(CCCCN1CCC(c2cc4ccncc4[nH]2)CC1)CCC3 (stereo not shown) [TCMDC-141221]
% Inhibition (% Inhibition): 84.1%

CC(=O)c1cccc(Nc2nc3c(C#N)c(OCc4cc(Cl)cc(Cl)c4)ccc3[nH]2)c1 [TCMDC-133766]
% Inhibition: -0.7844%

N=C(N)CCN(Cc1ccccc1)c1ccc(Cl)cc1 [TCMDC-131835]
% Inhibition: 9.979%

CN1CCN(S(=O)(=O)c2cccc(Nc3nccc(N(C)c4ccc5c(c4)nc(NC(=O)c4cccs4)n5C)n3)c2)CC1 [TCMDC-134378]
% Inhibition: 79.98%

COc1cc(OCCCCCCON2C(N)=NC(N)=NC2(C)C)cc(OC)c1OC [TCMDC-131371]
% Inhibition: 3.006%

COc1ccc2nccc([C@@H](O)CN3CCC(NC(=O)c4cccc(-c5cc(C)no5)c4)CC3)c2c1 [TCMDC-141133]
% Inhibition: -80.32%

Cc1ccc2c(NN=Cc3ccc(N(C)C)cc3)cc(C)nc2c1 [TCMDC-142076]
% Inhibition: -47.79%

FC(F)(F)c1cccc(Nc2nc(-n3ccnc3)nc(-n3ccnc3)n2)c1 [TCMDC-123871]
% Inhibition: 5.028%

Oc1ccccc1CN1CCCC(COC(c2ccc(F)cc2)c2ccc(F)cc2)C1 (stereo not shown) [TCMDC-136037]
% Inhibition: 28.2%

CSc1sc(NC(=O)Nc2cccc(C(F)(F)F)c2)cc1C#N [TCMDC-123772]
% Inhibition: -46.48%

CN1CCN(CCCN(Cc2ccc(-c3cccc(CNC4CCCC4)c3)cc2)C(=O)Nc2ccccc2)CC1 [TCMDC-140605]
% Inhibition: 107.6%

Cc1ccc2nc(-c3cc(-c4ccc(OCc5ccccc5)cc4)cnc3N)[nH]c2c1 [TCMDC-135839]
% Inhibition: -50.65%

CC(=NNC(=S)Nc1ccccc1Cl)c1ccccn1 [TCMDC-124278]
% Inhibition: 2.359%

Fc1ccc2[nH]c(-c3cccc(-c4cccc(CNCCN5CCNCC5)c4)c3)nc2c1 [TCMDC-132860]
% Inhibition: 97.72%

COc1ccc2nccc([C@@H](O)CN3CCC(NCc4cc5c(cc4F)SCC(=O)N5)CC3)c2n1 [TCMDC-141432]
% Inhibition: 52.03%

Cc1cc(CN2CCC(N3CC(c4ccccc4)(c4ccccc4)OCC3=O)C2)ccc1O (stereo not drawn) [TCMDC-136340]
% Inhibition: -6.883%

COCc1cc(C)nc2sc(C(=O)Nc3cc(C(C)(C)C)ccc3O)c(N)c12 [TCMDC-125131]
% Inhibition: 1.168%

CN(C)S(=O)(=O)c1ccc(C(=O)N(c2nc(-c3ccccc3)cs2)C2CCCCC2)cc1 [TCMDC-123561]
% Inhibition: -34.43%

Cc1cc(Nc2ccccc2)nc(NCCOc2ccccc2)n1 [TCMDC-137574]
% Inhibition: 48.49%

Cc1ccc(C(CC(=O)Nc2nccs2)c2ccc(OC(C)C)cc2)cc1 (stereo not shown) [TCMDC-124467]
% Inhibition: 72.01%

COC(=O)c1cccc(CNCc2ccc(-c3ccc(-c4nc5cc(C(F)(F)F)ccc5[nH]4)s3)cc2)c1.O=C(O)C(F)(F)F [TCMDC-132958]
% Inhibition: -50.86%

CC(Nc1nc(Nc2ccc(F)cc2)nc(SCC(N)=O)n1)c1ccccc1 (stereo not shown) [TCMDC-125832]
% Inhibition: -31.65%

COc1ccc(-c2cncc(-c3ccc(OC)c(OC)c3)n2)cc1OC [TCMDC-138247]
% Inhibition: 25.57%

CC(C)(C)c1ccc(CN2CCC(NC(=O)c3ccc(-c4cccc(F)c4)s3)CC2)cc1 [TCMDC-134350]
% Inhibition: -0.6628%

Cc1cc(C(F)(F)F)n2nc(C(=O)N(Cc3cncn3Cc3ccccc3F)CC3CC3)cc2n1 [TCMDC-132463]
% Inhibition: -10.43%

CCOc1cc(OCC)c2ccccc2c1CNCCCCCCNCc1c(OCC)cc(OCC)c2ccccc12 [TCMDC-137982]
% Inhibition: 121.9%

Cn1c2c(c3ccccc31)CN(CCC1(c3ccc(Cl)c(Cl)c3)CN(C(=O)Cc3ccccc3)CCO1)CC2 (stereo not shown) [TCMDC-135563]
% Inhibition: 32.52%
